In all, about 16,000 compounds went through this assay and about 4,000 (25%) were called active. Not shown: some 26% with an inconclusive outcome. These entries were drawn from the full list. Values without a mark were called inactive. Calls come from the whole dose curve; as a rule, active = well fitted curve in the direction sought with a large enough effect; inconclusive = small, poorly fitted or top-dose-only effect, or effect the other way; inactive = no such curve, though single readings can be large or run the other way.
% is set by controls: 0 for no effect and ±100 for the full control effect.

Cytochrome P450 2C9 (Homo sapiens), sequence (P11712 whole entry, looked up): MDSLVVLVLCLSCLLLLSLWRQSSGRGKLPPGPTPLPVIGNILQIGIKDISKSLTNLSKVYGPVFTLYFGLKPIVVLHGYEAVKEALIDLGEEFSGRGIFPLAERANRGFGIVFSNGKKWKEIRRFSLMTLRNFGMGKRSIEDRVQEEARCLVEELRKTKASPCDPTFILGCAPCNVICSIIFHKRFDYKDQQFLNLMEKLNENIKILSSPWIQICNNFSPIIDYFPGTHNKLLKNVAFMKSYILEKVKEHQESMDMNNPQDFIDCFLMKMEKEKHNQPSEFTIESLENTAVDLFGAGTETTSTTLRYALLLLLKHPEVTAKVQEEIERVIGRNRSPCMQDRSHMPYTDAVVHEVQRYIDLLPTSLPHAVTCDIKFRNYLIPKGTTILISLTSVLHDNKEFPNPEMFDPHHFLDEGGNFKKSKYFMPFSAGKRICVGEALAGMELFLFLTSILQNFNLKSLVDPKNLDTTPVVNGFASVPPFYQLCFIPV

This assay addresses Cytochrome P450 2C9 (Homo sapiens) (UniProt P11712). Briefly: Cytochrome panel assay with activity outcomes. Conditions: recombinant CYP, pro-luciferin dealkylation, luminescence, p450-cyp2c9; series mostly up to 57.1 µM; activity, negative = inhibition: at the top concentration.
`CCOC(=O)c1c2ccc(OCC(=O)N/N=C/c3ccc(Cl)cc3)cc2n2ccccc12`: the AC50 is 6.31 µM (active).
For the compound `Cc1ccccc1C(=O)c1c[nH]c(C(=O)NCC2CCCO2)c1` (centres undefined), the “activity, negative = inhibition” value was 25.6%.
Consider `O=C(c1ccncc1)N1CCC2(CCCN(Cc3ccccc3)C2)CC1`, for which the “activity, negative = inhibition” value is -5.36%.
On to `CCS(=O)(=O)N1CCC(C(=O)NCCN2CCN(Cc3ccccc3)CC2)CC1`, for which the “activity, negative = inhibition” value is 11.7%.
On to `COc1ccc2[nH]cc(CCNc3ccnc(-c4ccccc4C(F)(F)F)n3)c2c1`, for which the “activity, negative = inhibition” value is -28.2% [at 2.29 µM].
Same read-out and setting: the same measure for `COc1ccc(C(=O)N2CCC3(CCCN(CC(C)C)C3)CC2)cc1`: 6.29%.
Turning to `Cc1noc(C)c1-c1cncnc1N1CCN(C)CC1`, the activity, negative = inhibition was 15.2% [at 2.29 µM].
In the case of `C=C(C)C1CC=C(C)/C(=N/NC(=O)c2ccc(NC(=O)c3cccc(C)c3)cc2)C1` (centres undefined), the AC50 was 1.58 µM (active).
Turning to `COc1ccc(C(=O)N2CCC3(CCCN(Cc4ccccc4OC)C3)CC2)cc1`, the “activity, negative = inhibition” value was -18.1%.
Turning to `O=C(O)c1cc2c(o1)CCC/C2=N\O`, the “activity, negative = inhibition” value is -26.6%.
Consider `COCC(=O)Oc1c(S(=O)(=O)c2ccc(C)cc2)c(C)nn1-c1ccccc1`, for which the half-maximal activity concentration (AC50) is 1.78 µM (active).
In the case of `Cc1[nH]nc(Nc2ccccc2)c1[N+](=O)[O-]`, the AC50 is 20 µM (active).
Turning to `O=C1CC(N2CCN(C(c3ccccc3)c3ccccc3)CC2)C(=O)N1Cc1ccc(N2CCCC2=O)cc1` (centres undefined), the AC50 is 7.08 µM (active).
The same measure, in the same setting: the same measure for `CCN(CC)S(=O)(=O)c1ccc(C(=O)NC2=C(C(=O)OC)SCC2)cc1`: 2 µM (active).
In the case of `CCOC(=O)N1CCN(c2nc(-c3cccs3)cc(C(F)(F)F)n2)CC1`, the AC50 was 1.58 µM (active).
In the case of `CC(CC(=O)O)CC(=O)Nc1ccc(S(N)(=O)=O)cc1` (centres undefined), the “activity, negative = inhibition” value was -16.6%.
On to `COc1cccc2c1OC1(C)CC2/C(=C(\C)O)C(=O)N1` (centres undefined), for which the “activity, negative = inhibition” value is 0.172%.
In the case of `Cn1nc(C(F)(F)F)c(/C=N/OCc2c(Cl)cccc2Cl)c1Cl`, the AC50 was 1.58 µM (active).
On to `Cc1noc(C)c1C(=O)N1CCC[C@@]2(CCN(Cc3nccs3)C2)C1`, for which the “activity, negative = inhibition” value was -1.28%.
In the case of `O=C(c1cccc(F)c1)N1CCC2(CCCN(c3ncccn3)C2)CC1`, the AC50 is 15.8 µM (active).
Same read-out and setting: the same measure for `Cc1cccc2cc(CN(Cc3ccccc3)C(=O)c3cccc(F)c3)c(Cl)nc12`: 2.24 µM (active); for `Cc1ccc(-c2csc3ncnc(NCCN4CCOCC4)c23)cc1`: 14.1 µM (active).
Take `Cc1nc2cnc(N3CCNCC3)nc2n(Cc2cccs2)c1=O`: the “activity, negative = inhibition” value was 0.901%.
For `Cc1[nH]n2c(=O)c3c(nc2c1-c1cccc2ccccc12)CCC3`, the AC50 is 5.62 µM (active).
As for `COC(=O)c1nnn(Cc2ccccc2)c1N`, the “activity, negative = inhibition” value is 8.99%.
Still for that read-out and setting: the result for `C[C@H](O)C(=O)C1=Nc2c(nc(N)[nH]c2=O)NC1` reads 15.9%; that for `CC(C)(C)CNC(CO)C12CC3CC(CC(C3)C1)C2` (centres undefined), -9.91%.
As to `C=C(C)c1cccc(C(C)(C)NC(=O)Nc2cc(C)ccc2OC)c1`, the AC50 was 10 µM (active).
Turning to `O=C(O)CCC(=O)CCC(=O)c1ccccc1`, the “activity, negative = inhibition” value was 5.67%.
Still for that read-out and setting: the result for `CC(=O)/C(=N\N=C(N)N)c1ccccc1` reads 11.7% [at 11.4 µM].
Take `O=C(c1cc(C(F)(F)F)cc(C(F)(F)F)c1)N1CCC2(CCCN(Cc3nccs3)C2)CC1`: the “activity, negative = inhibition” value is 29.9%.
On to `N=C(N)N1CCc2ccccc2C1`, for which the activity, negative = inhibition was -9.55% [at 25.6 µM].
As to `O=C1C(Cl)=C(Nc2ccc(S(=O)(=O)Nc3ccccn3)cc2)C(=O)c2ccccc21`, the AC50 was 2 µM (active).
As to `Cc1nc2c(ccc3nc(NC(=O)c4ccc5c(c4)OCCO5)sc32)s1`, the AC50 was 0.708 µM (active).
With `O=C(c1cnc(N2CCN(c3ncccn3)CC2)c2ccccc12)N1CCN(c2ncccn2)CC1`, the AC50 is 6.31 µM (active).
The same measure, in the same setting: the result for `COCC(C)n1c(C)cc(C(=O)CSc2nnc(Nc3ccccc3F)s2)c1C` (centres undefined) reads 11.2 µM (active).
For `COc1ccccc1CNc1ncncc1-c1ccccc1C`, the activity, negative = inhibition is 11.7% [at 2.29 µM].
On the same count and under the same terms, the result for `CC[C@@]1(O)C(=O)COc2c1cc1n(c2=O)Cc2c-1nc1cccc(C(C)C)c1c2[Si](C)(C)C` reads -14.7%.
In the case of `c1ccc2c(N3CCOCC3)nc(-c3ccoc3)nc2c1`, the activity, negative = inhibition is 11.8% [at 2.29 µM].
Take `CC1CCN(c2ccc(/C=N/n3nnnc3N)cc2[N+](=O)[O-])CC1`: the “activity, negative = inhibition” value is -14.5%.
For the compound `Oc1cccc2ccc(SSc3ccc4cccc(O)c4n3)nc12`, the AC50 is 1.58 µM (active).
The same measure, in the same setting: the same measure for `Clc1ccc(-c2csc(N3CCC(c4ccccc4)C3)n2)cc1` (centres undefined): 14.1 µM (active).
In the case of `Cc1c(CCO)c(=O)n(C)n1C(=O)c1ccc(F)cc1`, the “activity, negative = inhibition” value was 55%.
Same read-out and setting: the same measure for `Cc1ccc(-n2[nH]c(C)c(C=Nc3ccc4[nH]c(=O)[nH]c4c3)c2=O)cc1C`: -17.8%.
The same measure, in the same setting: the same measure for `O=C(NNC(=O)c1cccnc1)Nc1cccc2ccccc12`: -16.4%; for `O=C(NC(=S)Nc1nc(-c2ccc(Br)cc2)cs1)c1cccnc1`: -6.99%.
Take `COc1cc(C2C(C#N)=C(N)N(Nc3ccccc3)C3=C2C(=O)CC(C)(C)C3)ccc1OCc1cccc(F)c1` (centres undefined): the AC50 was 3.98 µM (active).
For the compound `Cc1ccc(/C(O)=C2/C(=O)C(=O)N(CCCn3ccnc3)C2c2ccccn2)cc1` (centres undefined), the AC50 was 4.47 µM (active).
Same read-out and setting: the same measure for `COCCn1c(=O)c(-c2cc(F)cc(F)c2)nc2cnc(N3CCNCC3)nc21`: 1.26 µM (active).

One may read the AC50 as the concentration at which the activity in the assay is half-maximal.

The values are drawn from PubChem BioAssay AID1851 (National Center for Advancing Translational Sciences (NCATS), 2009).
